Laboratory results published in publication PMC7862700, “An all-to-all approach to the identification of sequence-specific readers for epigenetic DNA modifications on cytosine”.

Columns and labels:
Assay in all cases: DAPPL (digital affinity profiling via proximity ligation, sequencing); 10 mM Tris-HCl pH 7.5, 50 mM NaCl, 1 mM DTT, 4% glycerol, room temperature, 30 min; GST-TFs on glutathione beads, 16-mer random dsDNA library, 0.1% formaldehyde crosslink after washing; high values mean tight binding
Conditions in all cases: protein: recombinant; tags: N-terminal GST; dsDNA, one strand shown
ETV2 = biological target: T1, ETV2 (Homo sapiens, UniProt O00321 1-342)
T1 sequence: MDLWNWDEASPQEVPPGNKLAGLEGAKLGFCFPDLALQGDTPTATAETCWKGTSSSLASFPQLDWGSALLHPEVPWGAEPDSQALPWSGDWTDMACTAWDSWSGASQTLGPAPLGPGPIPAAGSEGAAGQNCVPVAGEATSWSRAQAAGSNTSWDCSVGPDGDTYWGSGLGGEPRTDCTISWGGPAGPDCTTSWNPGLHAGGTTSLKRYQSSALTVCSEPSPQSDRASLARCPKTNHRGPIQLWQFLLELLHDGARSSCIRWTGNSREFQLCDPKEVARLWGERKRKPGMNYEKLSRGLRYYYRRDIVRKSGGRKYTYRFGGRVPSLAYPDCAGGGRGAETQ
In short: (§1)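 Yeast served to express human transcription factors as GST fusions, which were then captured on glutathione beads and labelled with DNA barcodes. Pooled with a tag-only sample, they were incubated with 200 nmole of a 16-mer random double-stranded DNA library for 30 min at room temperature in Tris/NaCl/DTT/glycerol buffer, washed, crosslinked with 0.1% formaldehyde, ligated by proximity, amplified by PCR and sequenced. Dividing each hexamer's read frequency for a factor by its frequency for the tag-only sample gives the binding signal.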

ELF3 = biological target: T2, ELF3 (Homo sapiens, UniProt P78545 1-371)
T2 sequence: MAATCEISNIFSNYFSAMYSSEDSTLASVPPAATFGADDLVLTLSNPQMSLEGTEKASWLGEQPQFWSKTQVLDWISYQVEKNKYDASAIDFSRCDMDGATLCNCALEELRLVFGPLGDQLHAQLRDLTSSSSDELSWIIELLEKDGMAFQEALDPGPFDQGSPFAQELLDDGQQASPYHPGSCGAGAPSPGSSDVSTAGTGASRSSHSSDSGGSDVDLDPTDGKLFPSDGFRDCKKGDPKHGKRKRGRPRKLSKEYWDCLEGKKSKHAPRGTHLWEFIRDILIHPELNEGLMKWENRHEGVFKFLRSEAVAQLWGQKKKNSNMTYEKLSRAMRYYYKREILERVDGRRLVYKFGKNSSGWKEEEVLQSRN
In short: as §1

ETV1 = ETV1 (Homo sapiens, UniProt P50549 1-477)
In short: as §1

ERF = biological target: T3, ERF (Homo sapiens, UniProt P50548 1-548)
T3 sequence: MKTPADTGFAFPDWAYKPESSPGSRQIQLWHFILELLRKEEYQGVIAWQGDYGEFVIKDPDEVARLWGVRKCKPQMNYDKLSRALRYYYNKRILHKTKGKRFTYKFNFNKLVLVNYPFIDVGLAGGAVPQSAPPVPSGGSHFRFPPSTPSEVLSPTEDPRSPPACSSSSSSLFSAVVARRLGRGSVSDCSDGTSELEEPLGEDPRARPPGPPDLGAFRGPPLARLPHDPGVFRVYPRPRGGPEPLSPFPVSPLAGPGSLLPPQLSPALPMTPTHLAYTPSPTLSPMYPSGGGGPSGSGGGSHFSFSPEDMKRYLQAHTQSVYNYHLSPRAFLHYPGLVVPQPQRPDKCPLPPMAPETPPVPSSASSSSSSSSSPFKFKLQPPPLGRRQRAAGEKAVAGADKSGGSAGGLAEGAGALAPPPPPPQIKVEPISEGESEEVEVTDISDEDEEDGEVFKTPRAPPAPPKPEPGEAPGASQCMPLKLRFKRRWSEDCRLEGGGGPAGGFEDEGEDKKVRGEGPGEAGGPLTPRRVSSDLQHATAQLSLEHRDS
In short: as §1

ETV3L = biological target: T4, ETV3L (Homo sapiens, UniProt Q6ZN32 1-361)
T4 sequence: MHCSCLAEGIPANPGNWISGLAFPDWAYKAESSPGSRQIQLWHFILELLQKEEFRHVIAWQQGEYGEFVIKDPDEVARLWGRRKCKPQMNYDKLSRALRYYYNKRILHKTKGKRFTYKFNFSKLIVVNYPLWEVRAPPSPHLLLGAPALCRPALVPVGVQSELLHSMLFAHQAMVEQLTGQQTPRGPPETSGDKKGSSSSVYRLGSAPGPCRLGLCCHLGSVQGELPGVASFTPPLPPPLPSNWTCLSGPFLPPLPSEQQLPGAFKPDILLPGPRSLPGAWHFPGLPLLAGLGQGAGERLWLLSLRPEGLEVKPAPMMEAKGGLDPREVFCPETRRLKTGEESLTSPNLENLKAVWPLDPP
In short: as §1

ETS2 = biological target: T5, ETS2 (Homo sapiens, UniProt P15036 1-469)
T5 sequence: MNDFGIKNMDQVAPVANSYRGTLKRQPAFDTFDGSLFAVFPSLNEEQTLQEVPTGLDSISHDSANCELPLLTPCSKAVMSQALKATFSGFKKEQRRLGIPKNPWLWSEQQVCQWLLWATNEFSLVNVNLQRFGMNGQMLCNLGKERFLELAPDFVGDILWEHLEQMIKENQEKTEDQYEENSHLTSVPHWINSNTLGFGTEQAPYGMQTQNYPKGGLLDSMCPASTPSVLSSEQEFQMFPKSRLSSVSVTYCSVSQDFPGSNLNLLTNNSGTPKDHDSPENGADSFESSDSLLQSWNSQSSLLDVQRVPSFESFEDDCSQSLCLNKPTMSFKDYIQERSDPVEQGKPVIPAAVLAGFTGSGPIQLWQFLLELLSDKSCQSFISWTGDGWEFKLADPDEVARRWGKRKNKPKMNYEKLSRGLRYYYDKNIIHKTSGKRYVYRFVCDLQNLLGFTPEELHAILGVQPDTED
In short: as §1

SPDEF = biological target: T6, SPDEF (Homo sapiens, UniProt O95238 1-335)
T6 sequence: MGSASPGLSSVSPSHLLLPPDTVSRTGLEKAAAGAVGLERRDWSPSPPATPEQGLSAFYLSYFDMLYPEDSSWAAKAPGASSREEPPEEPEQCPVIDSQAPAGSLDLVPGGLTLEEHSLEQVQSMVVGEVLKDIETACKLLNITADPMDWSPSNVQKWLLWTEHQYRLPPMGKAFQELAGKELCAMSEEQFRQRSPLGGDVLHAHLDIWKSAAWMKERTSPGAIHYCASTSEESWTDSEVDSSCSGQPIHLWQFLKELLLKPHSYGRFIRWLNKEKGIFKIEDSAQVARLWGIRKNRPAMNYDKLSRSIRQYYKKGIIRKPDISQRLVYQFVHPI
In short: as §1

ETV7 = biological target: T7, ETV7 (Homo sapiens, UniProt Q9Y603 1-341)
T7 sequence: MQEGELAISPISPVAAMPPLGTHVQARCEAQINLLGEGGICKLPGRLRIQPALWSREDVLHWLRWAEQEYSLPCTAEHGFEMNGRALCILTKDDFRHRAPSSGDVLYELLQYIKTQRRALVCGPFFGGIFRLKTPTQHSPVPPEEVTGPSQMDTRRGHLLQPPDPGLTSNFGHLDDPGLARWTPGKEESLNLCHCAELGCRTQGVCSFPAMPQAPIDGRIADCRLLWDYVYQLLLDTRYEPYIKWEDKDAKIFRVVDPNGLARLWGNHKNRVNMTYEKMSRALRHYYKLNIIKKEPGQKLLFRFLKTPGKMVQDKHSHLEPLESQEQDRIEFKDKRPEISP
In short: as §1

ETV3 = biological target: T8, ETV3 (Homo sapiens, UniProt P41162-2 1-143)
T8 sequence: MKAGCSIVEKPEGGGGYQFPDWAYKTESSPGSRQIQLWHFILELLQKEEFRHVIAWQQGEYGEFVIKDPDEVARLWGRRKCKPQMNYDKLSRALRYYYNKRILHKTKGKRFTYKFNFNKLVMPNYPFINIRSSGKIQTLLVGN
In short: as §1

ETV6 = ETV6 (Homo sapiens, UniProt P41212 1-452)
In short: as §1

Chain of ETV1 (P50549 whole entry): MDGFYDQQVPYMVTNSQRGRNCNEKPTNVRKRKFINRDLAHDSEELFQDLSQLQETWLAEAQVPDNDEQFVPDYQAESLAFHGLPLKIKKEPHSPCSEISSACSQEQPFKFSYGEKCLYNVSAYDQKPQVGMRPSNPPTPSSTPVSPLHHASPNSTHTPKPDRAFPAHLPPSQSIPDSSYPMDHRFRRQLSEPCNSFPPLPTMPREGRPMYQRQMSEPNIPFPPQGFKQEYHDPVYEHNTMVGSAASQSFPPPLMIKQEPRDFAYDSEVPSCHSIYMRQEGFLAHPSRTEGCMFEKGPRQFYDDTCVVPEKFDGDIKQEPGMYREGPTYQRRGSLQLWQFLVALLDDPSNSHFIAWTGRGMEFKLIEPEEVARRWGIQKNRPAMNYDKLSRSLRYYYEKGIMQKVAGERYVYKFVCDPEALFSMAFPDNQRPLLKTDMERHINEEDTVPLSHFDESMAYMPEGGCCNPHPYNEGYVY
Chain of ETV6 (P41212 whole entry): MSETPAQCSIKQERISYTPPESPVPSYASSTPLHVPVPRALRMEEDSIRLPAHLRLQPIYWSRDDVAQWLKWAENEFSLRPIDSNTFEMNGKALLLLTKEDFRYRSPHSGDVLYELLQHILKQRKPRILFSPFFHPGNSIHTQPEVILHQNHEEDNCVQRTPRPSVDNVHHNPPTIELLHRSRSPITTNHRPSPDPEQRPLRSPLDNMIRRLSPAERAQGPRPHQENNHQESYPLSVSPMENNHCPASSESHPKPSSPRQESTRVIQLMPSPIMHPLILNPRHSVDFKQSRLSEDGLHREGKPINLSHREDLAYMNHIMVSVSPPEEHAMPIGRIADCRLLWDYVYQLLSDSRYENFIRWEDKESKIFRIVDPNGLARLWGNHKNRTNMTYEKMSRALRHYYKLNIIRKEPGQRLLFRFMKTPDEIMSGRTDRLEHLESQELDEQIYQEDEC

GCCTGC
binding signal (ETV2): 1.15 fold enrichment (6-mer frequency, TF over GST control)
binding signal (ELF3): 1.13 fold enrichment (6-mer frequency, TF over GST control)
binding signal (ETV1): 1.18 fold enrichment (6-mer frequency, TF over GST control)
binding signal (ERF): 1.05 fold enrichment (6-mer frequency, TF over GST control)
binding signal (ETV3L): 1.17 fold enrichment (6-mer frequency, TF over GST control)
binding signal (ETS2): 1.05 fold enrichment (6-mer frequency, TF over GST control)
binding signal (SPDEF): 1.02 fold enrichment (6-mer frequency, TF over GST control)
binding signal (ETV7): 1.13 fold enrichment (6-mer frequency, TF over GST control)
binding signal (ETV3): 1.03 fold enrichment (6-mer frequency, TF over GST control)
binding signal (ETV6): 1.05 fold enrichment (6-mer frequency, TF over GST control)
